Bioassay records (PubChem BioAssay)
An excerpt weighted towards active compounds, which were near 6.6% of everything screened.
HT1080 IDH1KD tx = kills HT-1080 cells with IDH1 knockdown; HT-1080 IDH1 knockdown viability, ATP luminescence, 48 h; Potency, µM (titrated, usually from 46.1 µM), inactives show at the top dose activity, negative = toxicity, actives largely listed as cytotoxic; hit rate 2% among 360,000;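 note: 0% = DMSO wells and -100% = cell-free medium wells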
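Luminescent ATP read-out (CellTiter-Glo, 10 min at room temperature) after 48 h compound exposure at 37 °C gave viability of IDH1-knockdown HT-1080 cells. Activity was normalised to DMSO and cell-free wells, then fitted as concentration-response curves.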
TGFb inhibitor = inhibitors of TGF-b signaling | HepG2 CAGA-GFP TGF-b/SMAD3 reporter, GFP fluorescence, 18 h; TGF-beta stimulated, 500 pg/mL final | AID 588855 | Potency, µM (top dose mostly 46.1 µM), inactives show top-dose activity, negative = inhibition, hits mostly inhibitors | hit rate 1.2% among 410,000; note: % is set by controls: 0 for no effect and ±100 for the full control effect; nearly all actives have a fitted effect of over 65% in size
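HEPG2 CAGA-GFP reporter cells (1000/well, DMEM with 1% FBS) received compounds, then recombinant TGF-beta at 500 pg/mL final for 18 hours at 37 degrees C. Per-cell GFP summed per well was normalised to unstimulated and stimulated DMSO controls before curve fitting.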
KB-3-1 cytotox = kills parental KB-3-1 adenocarcinoma cells; hit rate 1.4% among 400,000; AID 1347075; KB-3-1 viability, CellTiter-Glo ATP luminescence, 72 h; Potency, µM (doses to about 46.1 µM), hits mostly cytotoxic; note: % is set by controls: 0 for no effect and ±100 for the full control effect; nearly all actives have a fitted effect of over 60% in size
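72 h, 37 °C compound treatment of KB-3-1 parental cells; CellTiter-Glo added, 10 min, luminescence read. Data corrected against DMSO-only plates and normalized before curve fitting.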
HepG2 tox = HepG2 cytotoxicity, counter-screen for TGF-b inhibitors. AID 588856. HepG2 CAGA-GFP viability, ATP luminescence, 18 h. Potency, µM (highest dose often 46.1 µM), without a hit: at the highest dose activity change, negative = cytotoxicity, usual class: cytotoxic. hit rate 0.76% among 410,000
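CellTiter-Glo luminescence gave cytotoxicity after 18 hours at 37 degrees C. The cells were HepG2 CAGA-GFP in 1% FBS DMEM, stimulated with 500 pg/mL TGF-beta after compound addition. %Activity was normalised to no-cell wells (complete cell-killing) and DMSO (no toxicity), and curves were fitted and classified.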
HT1080NT lethal = kills 2HG-producing HT-1080-NT fibrosarcoma cells; HT-1080-NT fibrosarcoma viability, CellTiter-Glo ATP luminescence, 48 h; Potency, µM (series often up to 46.1 µM), for the others: at the highest dose activity, negative = less viability, usual class: cytotoxic; hit rate 1.6% among 360,000; AID 686970;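 note: NT is the 2HG producing partner of a matched IDH1 knockdown line; 0% = DMSO-treated cells and -100% = media-only wells without cells; nearly all actives have a fitted effect of over 55% in size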
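HT-1080-NT; 750 cells/well; 5% FBS RPMI; 48 h compound, 37 degrees C; CellTiter-Glo luminescence; curve fitting and curve-class assignment.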
KB-V1 cytotox = KB-V1 MDR subline cytotoxicity; KB-V1 MDR cells viability, CellTiter-Glo, 72 h; Potency, µM (doses to about 46.1 µM), most hits filed as cytotoxic; hit rate 3.4% among 400,000; AID 1347076; note: % is set by controls: 0 for no effect and ±100 for the full control effect; nearly all actives have a fitted effect of over 60% in size
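Cells of the MDR subline KB-V1 are plated, dosed with compound at multiple concentrations, and incubated 72 h at 37 degrees C; CellTiter-Glo is then added and luminescence read after 10 min.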
Starred values were filed as active, the others as inactive; i = inactive; ? = inconclusive; . = not tested or not shown. Calls come from the whole dose curve; as a rule, active = well fitted curve in the direction sought with a large enough effect; inconclusive = small, poorly fitted or top-dose-only effect, or another doubt; inactive = no such curve, though single readings can be large; an effect the other way counts as inactive or inconclusive. Potency is the fitted concentration of half-maximal effect.

SMILES	HT1080 IDH1KD tx	TGFb inhibitor	KB-3-1 cytotox	HepG2 tox	HT1080NT lethal	KB-V1 cytotox
COc1cc(-c2nnc(COc3ccc4ccccc4c3)o2)cc(OC)c1OC	-2.8%	3.8%	i	-14.7%	-15.9%	23.1µM*
COc1ccc(C2=CCCCCC2)c(OC)c1OC	0.0%	-10.5%	i	0.0%	0.0%	i
COc1cc(OC)c(C#N)c(S(=O)(=O)Cc2ccccc2)c1	7.9%	-8.5%	i	1.3%	25.5%	i
CCOC(=O)c1cccc(NC(=O)c2cc3c(=O)n(C)c4ccccc4c3n2C)c1	.	2.5%	i	1.6%	.	i
COc1ccc(CCN2C(=O)C(Oc3ccccc3C)C2c2ccc3c(c2)OCO3)cc1 (centres undefined)	-14.1%	-1.9%	i	6.9%	-11.9%	10.3µM*
COc1ccc(N2CCN(C(=O)CN=C3NS(=O)(=O)C(c4ccc(C)cc4)=C3C)CC2)cc1	2.1%	?	i	31.5%	10.6%	3.66µM*
Cc1[nH]c2ccccc2c1C(c1c(C)[nH]c2ccccc12)c1c(C)[nH]c2ccccc12	.	?	?	-32.3%	.	?
CCCOc1ccc(/C=C/C(=O)Nc2sc(C)c(C)c2C(=O)OCC)cc1OC	.	0.8%	i	-10.9%	.	i
O=C(NCc1cccs1)C1CC(c2ccccc2O)=NO1 (centres undefined)	-1.6%	-22.8%	16.4µM*	10.8%	-14.8%	?
O=c1c2cc(N3CCOCC3)ccc2[nH]c(=S)n1Cc1ccco1	?	0.9%	i	2.6%	?	13µM*
O=C(CN1C(=O)COc2ccc(S(=O)(=O)N3CCCCCC3)cc21)N1CCN(c2ccc(Cl)cc2)CC1	.	10.1%	i	-22.9%	.	?
COc1ccc2oc(=O)cc(CN3CCN(c4ccccc4OC)CC3)c2c1	.	-9.0%	.	-11.7%	.	.
O=C(CSc1nc2ccccc2c(=O)n1CCC(=O)N1CCCCC1)NCc1ccccc1	-4.4%	-4.6%	i	4.6%	-3.3%	2.06µM*
